According to paper PMC5540273 (PLoS ONE, 2017):

Legend:
Conditions in all cases: concentration: 1 μM, replicates: in singlicate; n = 1
[1] = tested on: IRAK4
[2] = tested on: ITK
[3] = tested on: JAK1(JH1domain-catalytic)
[4] = tested on: JAK1(JH2domain-pseudokinase)
[5] = tested on: JAK2(JH1domain-catalytic)
[6] = tested on: JAK3(JH1domain-catalytic)
[7] = tested on: T1, JNK1
T1 construct: gene MAPK8

[8] = tested on: T2, JNK2
T2 construct: gene MAPK9

[9] = tested on: T3, JNK3
T3 construct: gene MAPK10

[10] = tested on: KIT-autoinhibited
[11] = tested on: KIT
[12] = tested on: LATS1
[13] = tested on: LATS2
[14] = tested on: LCK
[15] = tested on: LIMK1
[16] = tested on: LIMK2
[17] = tested on: T4, LKB1
T4 construct: gene STK11

[18] = tested on: T5, LOK
T5 construct: gene STK10

[19] = tested on: LRRK2
[20] = tested on: LTK
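Also: KINOMEscan kinase panel screen.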

Compound	%Inh [1]	%Inh [2]	%Inh [3]	%Inh [4]	%Inh [5]	%Inh [6]	%Inh [7]	%Inh [8]	%Inh [9]	%Inh [10]	%Inh [11]	%Inh [12]	%Inh [13]	%Inh [14]	%Inh [15]	%Inh [16]	%Inh [17]	%Inh [18]	%Inh [19]	%Inh [20]
Cc1cccc(-c2nc(C)cc(Nc3ccncc3)n2)n1 [GSK257997]	1%	12%	13%	0%	0%	0%	4%	43%	32%	0%	17%	0%	0%	34%	11%	19%	8%	0%	0%	16%
COC(=O)c1c(-c2ccccc2)c2cc(C(=O)O)ccc2c(=O)n1Cc1ccccc1	22%	5%	2%	0%	0%	0%	0%	0%	0%	0%	93.1%	22%	0%	0%	1%	0%	0%	0%	0%	0%
COc1ccccc1-c1ccc2c(NC(=O)C3CC3)n[nH]c2n1 [SB-711239]	7%	0%	25%	0%	0%	13%	0%	9%	0%	0%	0%	28%	8%	10%	0%	5%	6%	0%	0%	4%
Fc1cc(Cl)ccc1Nc1ccnc2cc(I)ccc12 [GW551191]	14%	13%	0%	0%	1%	0%	18%	29%	10%	0%	49%	0%	0%	24%	0%	0%	0%	0%	37%	13%
COc1ccc(Nc2nccc(NCCNC(=O)Nc3ccccc3F)n2)cc1 [GSK1379901]	20%	9%	15%	0%	25%	0%	56%	15%	11%	0%	57%	44%	0%	20%	4%	3%	0%	0%	0%	0%
CS(=O)(=O)c1ccc(-c2c(-c3ncn[nH]3)sc(N3CCOCC3)c2C#N)cc1	0%	6%	0%	56%	0%	2%	25%	0%	0%	49%	28%	24%	9%	8%	0%	3%	0%	31%	0%	28%
O=c1cc(N2CCOCC2)nc2n(Cc3cccc(Cl)c3Cl)ccn12 [GSK2286295]	0%	4%	17%	0%	0%	0%	1%	30%	15%	0%	32%	0%	13%	9%	0%	0%	0%	0%	31%	0%
C[C@@H]1CCCCN1c1cc(-c2ccc3c(N)n[nH]c3c2)nc(N)n1 [GSK2258759]	0%	0%	8%	0%	0%	0%	0%	10%	0%	0%	4%	23%	14%	0%	0%	19%	0%	0%	0%	0%
CCCc1ccc(S(=O)(=O)NC2CCN(c3ccnc(Nc4ccc(F)cc4)n3)C2)cc1 (stereo not shown) [GSK1379715]	16%	6%	18%	0%	52%	0%	24%	21%	9%	0%	12%	0%	0%	0%	14%	0%	0%	0%	19%	4%
O=C(Nc1n[nH]c2cc(-c3cccc(F)c3F)ccc12)C1CC1 [SB-733894]	0%	0%	0%	67%	27%	18%	32%	0%	1%	6%	18%	0%	22%	0%	0%	0%	0%	0%	0%	0%
Cc1cc(NCC(c2ccccc2)c2ccccc2)nc(NCc2ccc(C(F)(F)F)cc2)n1 [GW497681]	8%	0%	10%	0%	0%	0%	0%	0%	0%	0%	6%	0%	5%	0%	0%	9%	12%	0%	0%	0%
